About 83,000 compounds went through this panel and 20% of them were active in at least one assay; those are over-represented in the sample as a whole.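 Single-dose data. Exposure time 48 hours. Values below 10 considered active.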 Activity calls are given as the source filed them.
Test system: MDA-MB-468 breast
Assay: NCI-60 one-dose screen, 48 h (100 = growth as untreated, 0 = no growth, -100 = all killed)
Settings: 10 µM unless noted

SMILES	growth
COc1cccc(CC(C)=C(c2ccc(OCCN(C)C)cc2)c2ccc(OCCN(C)C)cc2)c1	-61.5% (active)
CCOC(=O)c1c(C(=O)c2cn(C)c3ccc(Br)cc23)c(-c2cn(C)c3ccc(Br)cc23)n(NC(=O)OC(C)(C)C)c1C	41.5% [100 µM] (inactive)
Nc1nc(CSc2n[nH]c(N)n2)nc(Nc2ccccc2)n1	108% (inactive)
O=C(Oc1cccnc1)c1ccsc1Nc1ccnc(C(F)(F)F)c1	17% (inactive)
CC(C)(C)CC(C)(C)Nc1c(-c2ccncc2)nc2cnccn12	87.5% (inactive)
CC(=O)Nc1ccc(-n2c(O)c(/C=N/NC(=O)Cc3ccccc3Nc3c(Cl)cccc3Cl)sc2=S)cc1	94.2% (inactive)
Cc1cc(N[C@@H]2CCC[C@H](Nc3ccnc4cc(Cl)ccc34)C2)nc(N2CCCCCC2)n1	-65.8% (active)
CN(CCCN(C)CCC1CCCCC1)CCC1CCCCC1	-76.1% (active)
Cc1cc2nc3c4cc([N+](=O)[O-])cc([N+](=O)[O-])c4n(CCN(C)C)c3nc2cc1C	104% (inactive)
O=C(NNC(=O)c1ccc(-n2cc(-c3ccccc3)nn2)cc1)Nc1ccccc1	109% (inactive)
O=C(NNC(=O)c1cccc(Cl)c1)c1ccccc1	94.4% (inactive)
Cc1ncc(C(=O)Nc2ccc(CN3CCN(C)CC3)c(C(F)(F)F)c2)cc1C#Cc1cnc(N)c2cnccc12	-6.82% (active)
COC(=O)c1nc(-c2ccccc2)oc1S(=O)(=O)n1nc(-c2ccccc2)cc1N	74.6% (inactive)
CN1CCN(Cc2ccc(NC(=O)c3[nH]ncc3Nc3ncnc4sccc34)cc2)CC1	15.8% (inactive)
Cc1ccc([N+](=O)[O-])cc1NC(=O)Nc1cccc(F)c1	26.9% (inactive)
C[n+]1c(-c2ccccc2)c2cc(N)ccc2c2ccccc21	-15.4% (active)
COc1ccc(/C(=C2\O[C@@H]([C@H](O)CO)[C@H]3OC(C)(C)O[C@@H]23)c2cc(OC)c(OC)c(OC)c2)cc1O	107% (inactive)

SMILES	growth
COc1cc(C)c(Cc2cnc(N)nc2N)cc1OC	116% (inactive)
O=C(Cc1nc2ccc([N+](=O)[O-])cc2nc1CC(=O)c1ccccc1)c1ccccc1	68.9% (inactive)
CC1(C)C=CC[C@]2(C)[C@H]3CC[C@@H]4[C@H]5[C@H](C(=O)/C=C/c6cccnc6)CC[C@]5(CO)CC[C@@]4(C)[C@]3(C)CC[C@@H]12	-60.7% (active)
CC(C)CSc1nc(NN)c(C#N)c(-c2ccccc2)n1	98.2% (inactive)
O=C(NO)c1ccc(Cn2c(=O)n(CCc3ccccc3)c(=O)c3ccccc32)cc1	40.9% (inactive)
CCOC(=O)N1C=CC2C=CC1C1C=CC=CC2N1C(=O)OCC (centres undefined)	53.1% (inactive)
COc1cc2oc(-c3cccc(NC(=O)c4cc(NC(=O)[C@H](C)N)ccc4Cl)c3)cc(=O)c2c(OC)c1OC	91.1% (inactive)
Cc1cccc(C[C@H](NC(=O)Nc2ccc(C)cc2F)C(=O)N[C@@H]2C(=O)N3C[C@H](O)C[C@H]3C(=O)N3CCN(C)C[C@H]3C(=O)N[C@@H](C)C(=O)N3C[C@H](C)C[C@H]3C(=O)O[C@H]2C)c1	6.46% (active)
COc1cc(-c2nc3ccccc3[nH]2)ccc1OCc1nnc(-c2ccc(CC(C)C)cc2)o1	94.1% (inactive)
COc1ccc(-c2nc3ccc(Cc4ccc5nc(-c6ccc(OC)cc6)[nH]c5c4)cc3[nH]2)cc1	-20.2% (active)
COc1ccc(-c2nc(SC)nc(N3CCOCC3)c2C#N)cc1	101% (inactive)
Cc1[nH]c2ncnc(Oc3ccc(NC(=O)Nc4ccc(Cl)c(C(F)(F)F)c4)cc3)c2c1C	69.5% (inactive)
CO[C@H]1/C=C/C=C/C=C/C[C@H](OC(=O)[C@@H](C)NC(=O)C2CCCCC2)[C@H](C)[C@@H](O)/C(C)=C\CCC2=CC(=O)C=C(NC(=O)C1)C2=O	-40.9% (active)
CCN1C(=O)N(CC)C2C1N=C(SCc1ccc(Cl)cc1)N2/N=C/C=C/c1ccccc1OC (centres undefined)	40.5% (inactive)
CO/N=C(/C)c1ccc(NC(=O)CSc2nnc(-c3ccncc3)n2-c2ccccc2)cc1	50.8% (inactive)
O=C(N/N=C/C[C@@H]1[C@@H](/C=C/[C@@H](O)COc2cccc(Cl)c2)[C@H](O)C[C@@H]1O)c1ccncc1	97.9% (inactive)
Cc1ccc(NC(=O)COC(=O)c2ccc(S(=O)(=O)N3CCCCCC3)cc2)cc1	92.9% (inactive)

— PubChem BioAssay (NCI)
